Shown are actives, neighbours in structure and some others; about 13% of the full set was active somewhere.
Lassa entry inh: inhibitors of Lassa virus binding or cell entry; Lassa virus pseudotype entry inhibition, cell reporter; Potency, µM (doses to about 37.9 µM), for the others: at the top dose activity change, negative = inhibition, hits mostly inhibitors; 300,000 compounds, 1.2% hits; calls by dose curve; tested in HEK293 cells; note: potency is the fitted concentration of half-maximal effect; % is set by controls: 0 for no effect and ±100 for the full control effect; nearly all actives have a fitted effect of over 50% in size
Shiga toxin inh: inhibitors of Shiga toxin in Vero cells | inhibition, % at 38.7 µM | Vero cells, Shiga toxin protein synthesis inhibition reporter | 290,000 compounds, 9.2% hits; in the data active = inhibition mostly above about 28%, no sharp cut-off; inactive = mostly below about 43%; note: 0% is about no effect
FMDV inh: foot and mouth disease virus antiviral activity. FMDV antiviral cell-based qHTS. Potency, µM (titrated, usually from 57.9 µM), for inactives: at the highest dose activity change, negative = inhibition, most hits filed as inhibitors. 410,000 compounds, 1.2% hits; calls by dose curve; tested in HEK293T cells; note: read-out not given here; potency is the fitted concentration of half-maximal effect; % is set by controls: 0 for no effect and ±100 for the full control effect; nearly all actives have a fitted effect of over 45% in size
MARV entry inh: blocks Marburg virus binding to or entry into cells; Marburg virus pseudotyped entry inhibition, cell reporter; Potency, µM (top dose mostly 37.8 µM), without a hit: top-dose activity change, negative = inhibition, usual class: inhibitors; 300,000 compounds, 1.8% hits; calls by dose curve; tested in HEK293 cells; note: potency is the fitted concentration of half-maximal effect; % is set by controls: 0 for no effect and ±100 for the full control effect
HCV inh: HCV inhibition; Huh7.5.1 HCVcc-Cre infection, luciferase reporter, 44 h; Potency, µM (highest dose often 41.8 µM), inactives show at the highest dose activity change, negative = inhibition, actives largely listed as inhibitors; 340,000 compounds, 3.4% hits; AID 651820; active = well fitted inhibition curve with a large enough effect; inconclusive = small, poorly fitted or top-dose-only effect, or another doubt; inactive = no such curve, though single readings can be large or run the other way; note: potency is the fitted concentration of half-maximal effect; % is set by controls: 0 for no effect and ±100 for the full control effect
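Cells (1,000/well) were plated 4 h before compound, then infected with HCVcc-Cre virus (~0.5 moi). After 44 h further culture, infection was read as luciferase luminescence following a 15 min substrate incubation at room temperature.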
CHX counter: counter-screen hit for Shiga toxin inhibitors, cycloheximide; cell reporter, cycloheximide protein synthesis inhibition counterscreen; max response, %; 300,000 compounds, 12% hits; AID 2314; in the data active = max response mostly above about 13%, no sharp cut-off; inactive = mostly below about 14%; note: read at 38.3 µM for the half of the compounds with a filed dose; 0% is about no effect
The depositor's hits bear a star; [ ] = another dose, or the depositor's remark.

Results for C/C(=N\NC(=O)c1ccccc1F)c1cccc(NC(=O)c2ccc(C)cc2)c1 ?
Lassa entry inh: inconclusive; Shiga toxin inh: 58*; FMDV inh: 23%; MARV entry inh: -6%; HCV inh: inconclusive; CHX counter: 34*

What do the screens show for `Cn1c(C2CCCN2C(=O)OC(C)(C)C)n[nH]c1=S` (stereo not given)?
Lassa entry inh: 1%; Shiga toxin inh: 2; FMDV inh: 8%; MARV entry inh: 8%; HCV inh: 5%; CHX counter: -4

What do the screens show for `CC(c1nccs1)N(C)C(=O)CCc1nnc(-c2ccc(-c3ccccc3)cc2)o1` (stereo not given)?
Shiga toxin inh: 28; FMDV inh: -29%; HCV inh: inconclusive; CHX counter: 26*

How did COc1ccc(OCc2nnc(SCC(=O)N3CCCc4ccccc43)n2-c2ccc(C)cc2)cc1 do in these assays?
Lassa entry inh: inconclusive; Shiga toxin inh: -18; FMDV inh: -15%; MARV entry inh: inconclusive; HCV inh: 10µM*; CHX counter: 6

Results for C[C@]12C=CC(=O)C=C1CC[C@@H]1C2C(O)C[C@@]2(C)C1CC[C@]2(O)C(=O)COC(=O)CCC(=O)NC(CC(=O)O)C(=O)O (stereo not given in full) ?
Shiga toxin inh: 4; FMDV inh: 1%; HCV inh: 24%; CHX counter: -2

Results for O=C(NCCc1cn2ccccc2n1)c1cc(COc2ccc3ncccc3c2)on1 ?
Lassa entry inh: -23%; Shiga toxin inh: 2; FMDV inh: 11µM*; MARV entry inh: 5.6µM*; HCV inh: 2.5µM*; CHX counter: 3

Results for Cc1noc2ncnc(N3CCN(c4cccc(Cl)c4)CC3)c12 ?
Shiga toxin inh: -4; FMDV inh: 25µM*; HCV inh: 10µM*; CHX counter: -8

What do the screens show for `CCOc1ccc(-c2csc(/C(C#N)=C\c3ccc(O)c([N+](=O)[O-])c3)n2)cc1`?
Lassa entry inh: inconclusive; Shiga toxin inh: 13; FMDV inh: 22µM*; MARV entry inh: inconclusive; HCV inh: inconclusive; CHX counter: 2

How did CC(C)Oc1ccccc1C1Nc2ccccc2C(=O)N1c1ccc2c(c1)OCCO2 (stereo not given) do in these assays?
Lassa entry inh: inconclusive; Shiga toxin inh: 71*; FMDV inh: -14%; MARV entry inh: inconclusive; HCV inh: -44%; CHX counter: 54*

What do the screens show for `N[C@@H](Cn1ccc(=O)n(Cc2ccc(C(=O)O)cc2)c1=O)C(=O)O`?
FMDV inh: -14%

Results for CCCCNC(=S)Nc1ccc(C(F)(F)F)cc1 ?
Lassa entry inh: 2%; Shiga toxin inh: 30*; FMDV inh: -6%; MARV entry inh: inconclusive; HCV inh: inconclusive; CHX counter: 19*

Results for COc1ccc(-c2cn(Cc3cccc(OC)c3)nn2)cc1 ?
Shiga toxin inh: 82*; FMDV inh: 63%; HCV inh: inconclusive; CHX counter: 29*

What do the screens show for `Nc1nc2ncccc2cc1C(=O)NC1CCCCC1`?
FMDV inh: 0%

How did CCCn1nnc(NC(=S)NC(=O)c2ccc(-c3ccc(Br)cc3)o2)n1 do in these assays?
Shiga toxin inh: 41; FMDV inh: -12%; HCV inh: -25%; CHX counter: 12

Results for COc1ccc(C(=O)C[n+]2ccccc2/C=N/O)cc1 ?
Lassa entry inh: inconclusive; Shiga toxin inh: 56; FMDV inh: 11%; MARV entry inh: inconclusive; HCV inh: -18%; CHX counter: 19*

How did COc1ccccc1NS(=O)(=O)c1ccc(C(=O)N2CCCCCCC2)cc1 do in these assays?
FMDV inh: 0%; HCV inh: 2%

What do the screens show for `CCCc1cc(=O)[nH]c(SCC(=O)Nc2oc(C)c3c(C)n[nH]c(=O)c23)n1`?
Lassa entry inh: 10%; FMDV inh: -19%; MARV entry inh: inconclusive; HCV inh: 12%

How did N#CCn1nnc(-c2ccc3c(c2)OCO3)n1 do in these assays?
Lassa entry inh: 8%; Shiga toxin inh: 40; FMDV inh: 3%; MARV entry inh: 5%; HCV inh: -3%; CHX counter: 34*

What do the screens show for `O=C(N/N=C/c1ccc(O)c(O)c1)c1cccc(S(=O)(=O)N2CCCCC2)c1`?
Lassa entry inh: 7%; Shiga toxin inh: 14; FMDV inh: -12%; MARV entry inh: 5%; HCV inh: 18%; CHX counter: 1

What do the screens show for `Cc1ccc(CNC(=O)Cn2c(=O)n(Cc3ccccc3)c(=O)c3sc4ccccc4c32)cc1`?
Lassa entry inh: -10%[46.1 µM]; FMDV inh: -24%; MARV entry inh: -5%[46.1 µM]

What do the screens show for `COc1ccc(C2Nc3ccccc3C(=O)N2c2ccc(F)cc2)cc1CSc1ccccn1` (stereo not given)?
Lassa entry inh: -30%; Shiga toxin inh: 12; FMDV inh: -9%; MARV entry inh: inconclusive; HCV inh: 6%; CHX counter: 15*

Results for COc1ccc(NS(=O)(=O)c2cc(NC(=O)C3CC3)ccc2N2CCCCC2)cc1 ?
Lassa entry inh: inconclusive; Shiga toxin inh: 2; FMDV inh: 42%; MARV entry inh: inconclusive; HCV inh: 11µM*; CHX counter: -3

How did CC(C)CCn1c(SCC(N)=O)nc2c1c(=O)n(C)c(=O)n2C do in these assays?
Shiga toxin inh: -14; FMDV inh: -14%; HCV inh: 3%; CHX counter: -8

Results for Cc1cccc(NS(=O)(=O)c2ccc(NC(=O)N3CCCCC3)cc2)c1 ?
Lassa entry inh: inconclusive; Shiga toxin inh: 6; FMDV inh: -26%; MARV entry inh: inconclusive; CHX counter: -2

What do the screens show for `CCC(=O)N1N=C(c2ccc(C)o2)CC1c1ccc(N(C)C)cc1` (stereo not given)?
Shiga toxin inh: 35; FMDV inh: 45%; HCV inh: -22%; CHX counter: 3

How did C=CC(=O)N=c1sc2ccccc2n1-c1ccccc1 do in these assays?
Lassa entry inh: inconclusive; Shiga toxin inh: -4; FMDV inh: inconclusive; MARV entry inh: inconclusive; HCV inh: 11µM*; CHX counter: -1

How did Cc1cccc(C(=O)N2CCCC(c3nc(-c4ccc(C)o4)no3)C2)c1 (stereo not given) do in these assays?
Lassa entry inh: 25%[46.1 µM]; Shiga toxin inh: 113*; FMDV inh: 21%; MARV entry inh: inconclusive; HCV inh: -27%; CHX counter: 42*

Results for CNC(=O)c1ccc(Nc2nnc(C)c3ccccc23)cc1 ?
Lassa entry inh: 0%; Shiga toxin inh: 7; FMDV inh: 10%; MARV entry inh: 13%; HCV inh: -2%; CHX counter: 1

How did C/C(=N/NC(=O)c1cccs1)c1cccs1 do in these assays?
Lassa entry inh: -3%[46.1 µM]; Shiga toxin inh: 76*; FMDV inh: 24%; MARV entry inh: inconclusive; HCV inh: 13%; CHX counter: 43*

Results for COCCCNC(=O)CSc1c2c(nc3ccc(Cl)cc13)CCCC2 ?
Lassa entry inh: inconclusive; Shiga toxin inh: -16; FMDV inh: 28µM*; MARV entry inh: inconclusive; HCV inh: inconclusive; CHX counter: -12
